PrPC surface inh: cell surface PrPC inhibition, primary TR-FRET screen; TR-FRET read-out; inhibition, % at 13.8 µM; AID 720596; P04156; actives 0.43% (n = 370,000); in the data active = inhibition above about 24%; note: 0% = median of the test wells and 100% = reference compound wells
3CLpro inhibitor: SARS-CoV 3CLpro protease inhibition. AID 1706. recombinant SARS-CoV 3CLpro, quenched FRET peptide cleavage. inhibition, % at 6 µM. actives 0.14% (n = 290,000); in the data active = inhibition above about 12%
Vc quorum ag-1: quorum light induction in luxS cqsA deficient V. cholerae. AID 588436. V. cholerae BH1578 lux reporter, luminescence, 6 h. actives 0.16% (n = 350,000). activation, % at 18.7 µM; in the data active = activation mostly above about 9.7%, no sharp cut-off
GDH-TPI counter: counter-screen for M. tuberculosis FBA inhibitors: GDH-TPI coupled enzymes. actives 1.2% (n = 360,000). GDH-TPI coupled enzyme counterscreen, NADH absorbance. inhibition, % at 4.8 µM; in the data active = inhibition above about 30%;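 note: 0% = DMSO wells and 100% = wells lacking the enzyme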
FBA Mtb inh: inhibits M. tuberculosis FBA enzyme; purified M. tuberculosis FBA, fluorescence read-out; inhibition, % at 1 µM; P9WQA3; actives 2.3% (n = 360,000); in the data active = inhibition above about 27%;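 note: 0% = vehicle and 100% = reference inhibitor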
Target sequence (P9WQA3 whole entry, looked up): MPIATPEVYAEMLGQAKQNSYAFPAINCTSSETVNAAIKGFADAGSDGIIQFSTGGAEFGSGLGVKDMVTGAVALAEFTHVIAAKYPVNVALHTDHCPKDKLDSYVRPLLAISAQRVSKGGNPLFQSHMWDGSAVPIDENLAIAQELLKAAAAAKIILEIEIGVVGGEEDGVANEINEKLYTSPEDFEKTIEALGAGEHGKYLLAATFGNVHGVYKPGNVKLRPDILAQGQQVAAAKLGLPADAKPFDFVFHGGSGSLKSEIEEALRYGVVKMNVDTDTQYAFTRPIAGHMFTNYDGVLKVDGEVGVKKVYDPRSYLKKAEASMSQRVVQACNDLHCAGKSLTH
Vc quorum ag-2: induces V. cholerae light production without autoinducers. V. cholerae BH1578 lux reporter, luminescence, 6 h. shares compounds with Vc quorum ag-1. activation, % at 50 µM. 620 tested, under 10 active. AID 602243; call rule not given here
HeLa tox: kills HeLa cells within 24 hours | 25 tested, under 10 active | activity change, negative = cytotoxicity, % at 35 µM | shares compounds with Vc quorum ag-1 | HeLa viability, CellTiter-Glo ATP luminescence;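 active = signal drop with fitted half-maximal concentration at or below twice the highest valid dose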
* marks the source's active call; other numbers are inactive results; i = inactive; / = not tested or not shown; + = active, no number. Hits are enriched below; roughly 3.9% of the tested compounds scored in any of these assays.

SMILES	PrPC surface inh	3CLpro inhibitor	Vc quorum ag-1	GDH-TPI counter	FBA Mtb inh	Vc quorum ag-2	others
c1ccc(-c2nc3ccccn3c2NCc2ccc3c(c2)OCO3)cc1	1	-1	0	14	12	/
O=C(CC1C(=O)NCCN1C(=O)Nc1ccccc1)Nc1cc(Cl)cc(Cl)c1 (stereo unspecified)	9	2	-1	4	-1	/
CC1(C(=O)NS(=O)(=O)c2ccc(F)cc2F)CCN1C(=O)c1ccccc1CCc1ccccc1 (stereo unspecified)	12	/	i	5	-3	/
COc1ccccc1CNC(=O)c1ccc(S(=O)(=O)N(C)c2ccccc2)cc1	1	/	14	-1	-2	0
Cc1ccc(C)n1-c1sc2c(c1C#N)CCC(C)C2 (stereo unspecified)	1	1	14	-12	0	2
Cc1ccc(S(=O)(=O)Nc2ccc(NC(=O)Nc3cccc(C(F)(F)F)c3)cc2)cc1	13	7	0	-4	-2	/
O=C1c2ccccc2NC(c2cccs2)N1O (stereo unspecified)	0	/	0	6	0	/
CCNC(=O)OCc1cn(-c2ccccc2)nn1	-3	4	+	-2	2	i
COc1ccccc1NC(=O)COC(=O)c1cc2ccccc2s1	/	/	/	/	/	/	HeLa tox=9
O=[N+]([O-])c1ccc(N(CCO)CCO)c2c1no[n+]2[O-]	-22	/	39*	19	-4	2
O=C(c1ccc2c(c1)OCO2)N(Cc1ccco1)C1(C(=O)NC2CCCCC2)CCCCC1	4	3	17*	10	-2	0
CCOc1cc(C=O)cc(Cl)c1OCC(N)=O	7	-5	i	0	0	/
Cc1cc(C)c(Nc2cc(S(=O)(=O)O)c(N)c3c2C(=O)c2ccccc2C3=O)c(C)c1	-51	6	-3	11	-3	/
CC(C)NC(=O)c1ccc(-c2cccc(C(F)(F)F)c2)o1	3	1	33*	-2	7	0
CCOCCCN1CC(C(=O)NCCc2ccc(C)cc2)CC1=O (stereo unspecified)	-3	6	17*	-11	-1	0
COc1ccc(-c2nc(N)ncc2Oc2ccccc2Br)c(O)c1	-8	2	36*	18	7	0
C=CCNC(=O)CCCOc1ccc(C)cc1	-6	-2	35*	5	0	10
CCn1c(=O)c2cc(C(=O)N3CCN(C(=O)c4ccco4)CC3)sc2c2ccccc21	/	-2	/	/	/	/
Nc1ccccc1SCc1cn2cccnc2n1	-2	3	0	-1	1	/
CCC1C(=O)NCCN1C(=O)CCc1nnc(CCc2ccc(OC)cc2)o1 (stereo unspecified)	4	-1	11	1	-2	0
CC1CCc2nn(CC(=O)NC3CCCC3)cc2C1 (stereo unspecified)	-2	-2	+	10	1	i
O=C(Cn1cnc2ccccc2c1=O)NCCC(=O)Nc1ccc(F)cc1	3	1	i	18	0	/
Cc1ccc(C(=O)CSc2nc3ccc(C(=O)NCCN4CCCCC4)cc3c(=O)[nH]2)cc1	-3	/	0	1	0	/
CCOC(=O)c1nnn(-c2nonc2N)c1CN1CCc2ccccc2C1	8	1	12	13	1	1
CC(=O)c1cccc(NC(=O)CSc2nc(=O)n(CCCN3CCOCC3)c3c2CCC3)c1	0	/	31*	8	1	7
SMILES	PrPC surface inh	3CLpro inhibitor	Vc quorum ag-1	GDH-TPI counter	FBA Mtb inh	Vc quorum ag-2	others
Cc1ccc(S(=O)(=O)NCc2cccnc2)cc1C(=O)NC1CCCCC1	-4	/	14	8	3	0
COc1cc(/C=N/NC(=O)c2cccc(NC(=O)c3ccccc3C)c2)ccc1O	5	-1	0	16	-1	/
CCCNC(=O)NC(=O)CSc1ccc2c(c1)OCCO2	-3	7	8	3	1	/
O=C(Oc1ccnc2cc(Cl)ccc12)N1CCCCCC1	1	-2	17*	10	2	1
COC(=O)c1ccc(CSc2nnc3c(Cl)cc(Cl)cn23)o1	-6	-1	35*	1	0	3
CC(=O)Nc1ccc2nc(-c3cccnc3)[nH]c2c1	4	1	75*	16	5	2
COCc1nnc(NS(=O)(=O)c2ccc(Br)cc2)s1	2	1	28*	-1	-4	0
CC(=O)c1ccc(Oc2cc(C)nc(NCc3ccccc3)n2)cc1	7	3	25*	3	5	1
Cc1ccc(C(=O)COc2ccc3ccc(=O)oc3c2)cc1	-4	1	0	30	1	/
COc1ccccc1NC(=O)COC(=O)c1ccc(C)cc1	/	/	/	/	/	/	HeLa tox=-7
C/C(=N\NC(=S)Nc1c(C)cccc1C)c1cc2ccccc2o1	12	2	0	19	1	/
Clc1ccc(-c2cc(COc3ccc4ccccc4c3)no2)cc1	-1	-5	12	-4	5	0
COc1ccc(CCNC(=O)c2nnn(-c3ccc4c(c3)OCCO4)c2N)cc1OC	0	4	7.6*	-9	2	1
CCCCOC(=O)n1c(=O)oc2ccccc21	3	1	231*	-1	-9	118
O=C(Nc1cccnc1)c1cc(Br)c(Br)s1	-6	/	-1	15	7	/
NS(=O)(=O)c1cccc(NC(=O)COC(=O)Cn2cc(C(F)(F)F)ccc2=O)c1	1	/	3	-1	-2	/
CC(=O)c1ccc(OCc2cc(C(=O)N3CCN(C4CCCC4)C(=O)C3)no2)cc1	-6	6	i	2	2	/
Cn1c(CCNC(=O)c2ccco2)nc2cc(NC(=O)NC3CCCCC3)ccc21	0	-2	7.6*	5	-1	0
CCCc1cc(Nc2ccccc2OCC)n2ncnc2n1	-5	-4	3	14	-7	1
O=C(Nc1ccc(-c2cn3ccsc3n2)cc1)c1ccc(F)c(S(=O)(=O)N2CCOCC2)c1	13	-6	12	4	-1	0
COc1cc(OC)cc(-c2csc(N3CCC(C(N)=O)CC3)n2)c1	1	/	/	/	/	/
CC1CN(CC(O)COc2ccc(C#N)cc2)CCN1CC(O)COc1ccc(C#N)cc1 (stereo unspecified)	-4	-5	-2	5	-2	/
Cc1ccc(/C=C/C(=O)Nc2ncc(C)s2)o1	-7	-16	0	29	3	/
CC(C)[C@H](CO)NC(=O)[C@H]1O[C@@H](n2ccc(=O)[nH]c2=O)[C@H](O)[C@@H]1O	4	/	/	/	5	/
O=C(Nc1ccc2c(c1)OCO2)c1cc(C2CCCN(C(=O)CCCc3ccccc3)C2)on1 (stereo unspecified)	23	/	i	-14	-2	/
